Results filed as inconclusive are left out. The source made the active and inactive calls. The call rests on the fitted dose curve; in most records, active means well fitted activation curve with a large enough effect in the repeat runs; inconclusive means weak or mixed curves; inactive means no such curve, though single readings can be large or run the other way.
Experiment: qHTS assay to identify small molecule agonists of the estrogen related receptor signaling pathway with the pleiotropic PPARgamma coactivator (PGC) (AID 1224823)
Conditions: ERR/PGC reporter cell line, luciferase agonist mode; series mostly up to 46.1 µM; activation: at the top concentration
Source text: National Center for Advancing Translational Sciences [NCATS]
NIH Chemical Genomics Center [NCGC]
U.S. Environmental Protection Agency [EPA]
National Institutes of Environmental Health Sciences [NIEHS]
National Toxicology Program [NTP]
Estrogen related receptors (ERRs), the first orphan nuclear receptors discovered, play an important role in the control of cellular energy metabolism. ERRs are required for high-energy production in response to the environmental challenges. The pleiotropic PPARgamma coactivator (PGC) is a major partner of ERR and a key regulator in energy homeostasis. Together they have been implicated in the etiology of metabolic disorders such as Type 2 diabetes and metabolic syndrome. ERR-alpha was also identified as an adverse marker for breast cancer progression; ERR-alpha-positive tumors have a poor prognosis. To screen and to identify environmental compounds that perturb the PGC/ERR signaling pathways could provide valuable information for potential therapeutic or preventive measures in the treatment of metabolic disease. For identifying PGC/ERR agonists, PGC/ERR cell line (provided by NTP) has been used to screen LOPAC library.
The PGC/ERR cells were dispensed at 2,000 cells/5 ul/well in 1536-well white plates using a Multidrop dispenser. After the assay plates were incubated at a 37 C/5% CO2 incubator for 6 hours, 23 nL of compounds dissolved in DMSO, positive and negative controls or DMSO only was transferred to the assay plate by a pin tool. The plates were incubated at 37 C for 18 hours. 4 ul/well of One-Glo reagent was added into the assay plates using a Flying Reagent Dispenser. After 30 min incubation at room temperature, the luminescence intensity in the plates was measured using a ViewLux plate reader.
On the % scale 0 is the no-effect control and ±100 the full control effect; potency means the concentration at half of the fitted maximal effect.

Compound	activation	Potency
CSc1nc(N)c2ncn([C@@H]3O[C@H](COP(=O)(O)OP(=O)(O)O)C(O)[C@H]3O)c2n1 (stereo not given in full)	6.31% (inactive)	
Brc1ccc([C@H]2CN3CCSC3=N2)cc1	3.21% (inactive)	
N[C@@H](CS(=O)O)C(=O)O	1.86% (inactive)	
NC(N)=NC(=O)c1nc(Cl)c(N2CCCCCC2)nc1N	3.49% (inactive)	
CC#CCOC(=O)c1c(C)nc2sc3c(c2c1N)CCC(O)C3 (stereo not given)	-7.75% (inactive)	
Nc1nc(Cl)nc2c1ncn2[C@@H]1O[C@H](COP(=O)(O)OP(=O)(O)OP(=O)(O)O)C(O)[C@H]1O (stereo not given in full)		1.33 µM (active)
N=C(N)c1ccc(OCCCCCOc2ccc(C(=N)N)cc2)cc1 (tested in a mixture with another compound)	-12% (inactive)	
C=CCNc1ncnc2ccc(Br)cc12	-20.3% (inactive)	
NC(=O)CC[C@H](N)C(=O)O	1.35% (inactive)	
COc1ccc(NC(=O)c2ccc(-c3ccc(-c4noc(C)n4)cc3C)cc2)cc1N1CCN(C)CC1	7.05% (inactive)	
Oc1cc2c(cc1O)C(c1ccccc1)CNCC2 (stereo not given)	-13.5% (inactive)	
CCN(CC)CCn1c(=O)c(Cc2ccc(OC)cc2)nc2ccccc21	3.43% (inactive)	
Nc1ccc(-c2nc3ccc(-c4nc5ccc(N)cc5[nH]4)cc3[nH]2)cc1	2.79% (inactive)	
O=[N+]([O-])c1cccc2cn[nH]c12	5.2% (inactive)	
CCCCCCCCCC(=O)NC(CN1CCOCC1)[C@H](O)c1ccccc1 (stereo not given in full)	-8.31% (inactive)	
Cn1cc(C(F)(F)F)nc1-c1ccc(OCC(O)CNCCOc2ccc(O)c(C(N)=O)c2)cc1 (stereo not given)	-7.88% (inactive)	
N[C@@H](Cc1cnc[nH]1)C(=O)O	-7.41% (inactive)	
Cn1c(=O)c2[nH]c(-c3ccccc3)nc2n(C)c1=O	-2.87% (inactive)	
NC(Cc1cccc(-c2ccccc2CP(=O)(O)O)c1)C(=O)O (stereo not given)	2.2% (inactive)	
Cc1cccc(/C=C/c2ccccc2)n1		13.9 µM (active)

Compound	activation	Potency
c1ccc2occc2c1	4.44% [at 92.2 µM] (inactive)	
CN1[C@@H](CC(=O)c2ccccc2)CCC[C@H]1C[C@H](O)c1ccccc1	2.45% (inactive)	
O=C1/C(=C/c2ccsc2)CC/C1=C\c1cccs1		21.1 µM (active)
COC(=O)C(C)(N)Cc1ccc(O)cc1 (stereo not given)	-4.52% (inactive)	
NCCCCN=C(N)N	-1.96% (inactive)	
CC(=O)N[C@@H](Cc1c[nH]c2ccccc12)C(=O)OCc1cc(C(F)(F)F)cc(C(F)(F)F)c1	3.15% (inactive)	
CCCn1c(=O)c2c(ncn2C)n(CCC)c1=O	-0.665% (inactive)	
Cc1ccc([N+](=O)[O-])cc1S(=O)(=O)N(C)C	5.62% (inactive)	
CNC(=O)[C@H]1O[C@@H](n2cnc3c(NCc4ccc(N)cc4)ncnc32)[C@H](O)C1O (stereo not given in full)	27% (inactive)	
C[C@](Cc1ccc(O)c(O)c1)(NN)C(=O)O	0.688% (inactive)	
c1ccc(C(NCCNC(c2ccccc2)c2ccccc2)c2ccccc2)cc1	-13% (inactive)	
CCCCC[C@H](CC(=O)NO)C(=O)N[C@H](C(=O)N1CCC[C@H]1CO)C(C)C	-23.6% (inactive)	
NC(N)=[N+]1CCc2ccccc2C1	-5.66% (inactive)	
NC(=O)c1cccc(N)c1	2.31% (inactive)	
N=C(N)SCCc1cnc[nH]1	-6.03% (inactive)	
CC(N)=NCCCC[C@@H](N)C(=O)O	4.56% (inactive)	
NC(=NCc1ccccc1)NC(=O)c1nc(Cl)c(N)nc1N	9.98% (inactive)	
CC(=O)N[C@H](C(=O)O)C(C)(C)SN=O	0.694% (inactive)	
COc1ccccc1N1CCN(CCCCN2C(=O)c3ccccc3C2=O)CC1	1.46% (inactive)	
Clc1ccc(N2CCN(Cc3c[nH]c4ncccc34)CC2)cc1	6.51% (inactive)	

Reference: PubChem BioAssay (Tox21)
